Results published in PubChem BioAssay AID1159580 (chemical genetic matrix, 2015).
Where “and” joins values, the source holds several entries; their conditions need not be identical. Equal values may be shown once. The whole screen tested about 5,500 compounds, of which about 2,000 (36%) were called active. Not shown: some 18% with an inconclusive outcome. No stated cut-off is given here; in the data, active means normalized growth mostly below about 0.91 (no sharp cut-off); inconclusive means no clear call, values can overlap the other calls; inactive means mostly above about 0.92. This is one part of the list.

Assay: chemical genetic growth profiling, strain panel (AID 1159580);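 further: tested at 20 µM; growth read once vehicle control cultures reached saturation at 30 °C; 1 = growth at the plate median or of vehicle wells; lower values mean less growth of the strain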
Details: S. cerevisiae deletion strains, growth OD

Measured: normalized growth

CCCCCC(O)C1C(=O)OC(C)C(O)/C=C/C=C/C=C/C=C/C=C(\C)C(O)CC(O)CC(O)CC(O)CC(O)CC(O)CC1O (configuration not stated)
inactive: locus YAL013W, strain DEP1, hits give low values 1.01 | locus YAL021C, strain ccr4, hits give low values 1.01 | locus YAL026C, strain drs2, hits give low values 0.994 | locus YAL030W, strain snc1, hits give low values 0.985 | locus YBL061C, strain skt5, hits give low values 0.982 | locus YBR009C, strain hhf1, hits give low values 0.996 | locus YBR021W, strain FUR4, hits give low values 1.02 | locus YBR023C, strain chs3, hits give low values 0.989 | locus YBR171W, strain sec66, hits give low values 0.982 | locus YBR229C, strain ROT2, hits give low values 1.01 | locus YBR231C, strain swc5, hits give low values 0.992 | locus YBR279W, strain paf1, hits give low values 0.993 | locus YCL011C, strain gbp2, hits give low values 1 | locus YCL016C, strain dcc1, hits give low values 0.986 | locus YCL029C, strain bik1, hits give low values 1.03 | locus YCL061C, strain MRC1, hits give low values 0.992 | locus YCL069W, strain vba3, hits give low values 0.993 | locus YCR088W, strain abp1, hits give low values 0.993 | locus YDL005C, strain med2, hits give low values 0.995 | locus YDL035C, strain GPR1, hits give low values 1.02 | locus YDL040C, strain nat1, hits give low values 0.99 | locus YDL074C, strain BRE1, hits give low values 1.01 | locus YDL101C, strain DUN1, hits give low values 1.01 | locus YDL134C, strain PPH21, hits give low values 1.01 | locus YDL185W, strain tfp1, hits give low values 1.03 | locus YDL192W, strain arf1, hits give low values 1.04 | locus YDR001C, strain nth1, hits give low values 0.983 | locus YDR069C, strain doa4, hits give low values 0.996 | locus YDR101C, strain arx1, hits give low values 1.02 | locus YDR137W, strain rgp1, hits give low values 1.01 | locus YDR150W, strain NUM1, hits give low values 1.02 | locus YDR159W, strain sac3, hits give low values 0.96 | locus YDR162C, strain NBP2, hits give low values 1.02 | locus YDR195W, strain ref2 0.96 | locus YDR297W, strain sur2, hits give low values 1.01 | locus YDR318W, strain mcm21, hits give low values 1.03 | locus YDR334W, strain swr1, hits give low values 0.986 | locus YDR335W, strain msn5, hits give low values 0.985 | locus YDR388W, hits give low values 1.03 | locus YDR392W, strain spt3, hits give low values 0.937 | locus YDR502C, strain sam2, hits give low values 1.01 | locus YEL003W, strain gim4, hits give low values 0.993 | locus YEL037C, strain rad23, hits give low values 1.02 | locus YEL061C, strain CIN8 (second series), hits give low values 0.98 | locus YEL061C, strain CIN8, hits give low values 1 | locus YER015W, strain faa2, hits give low values 0.991 | locus YER016W, strain bim1, hits give low values 0.986 | locus YER110C, hits give low values 1.02 | locus YER111C, strain swi4, hits give low values 0.996 | locus YER155C, strain BEM2 (second series), hits give low values 0.976 | locus YER155C, strain BEM2, hits give low values 1.02 | locus YER167W, strain BCK2, hits give low values 1.04 | locus YFR010W, strain ubp6, hits give low values 0.984 | locus YGL078C, strain dbp3, hits give low values 1.01 | locus YGL086W, strain mad1, hits give low values 1.03 | locus YGL167C, strain pmr1, hits give low values 0.984 | locus YGL173C, strain kem1, hits give low values 0.993 | locus YGL227W, strain vid30, hits give low values 0.989 | locus YGL240W, strain doc1, hits give low values 0.981 | locus YGL248W, strain PDE1, hits give low values 1.01 | locus YGL253W, strain hxk2, hits give low values 1 | locus YGR078C, strain PAC10, hits give low values 1 | locus YGR135W, strain pre9, hits give low values 1.02 | locus YGR229C, strain SMI1, hits give low values 1.02 | locus YGR252W, strain gcn5, hits give low values 1.04 | locus YHR013C, strain ard1, hits give low values 0.966 | locus YHR027C, strain rpn1, hits give low values 0.994 | locus YHR030C, strain SLT2, hits give low values 1.01 and 0.963 | locus YHR079C, strain IRE1 (second series), hits give low values 1.02 | locus YHR079C, strain IRE1, hits give low values 0.959 | locus YHR094C, strain hxt1, hits give low values 1.02 | locus YHR129C, strain ARP1, hits give low values 1 | locus YHR142W, strain chs7, hits give low values 1.01 | locus YHR200W, strain rpn10, hits give low values 1.02 | locus YIL066C, strain RNR3, hits give low values 1.01 | locus YIL073C, strain SPO22, hits give low values 1.12 | locus YIL125W, strain kgd1, hits give low values 1.03 | locus YIR030C, strain dcg1, hits give low values 1.02 | locus YJL092W, strain hpr5, hits give low values 0.985 | locus YJL095W, strain BCK1 (second series), hits give low values 0.988 | locus YJL095W, strain BCK1, hits give low values 1.01 and 0.975 | locus YJL115W, strain asf1, hits give low values 0.991 | locus YJL129C, strain trk1, hits give low values 0.976 | locus YJL134W, strain LCB3, hits give low values 1.01 | locus YJL154C, strain vps35, hits give low values 0.985 | locus YJL164C, strain tpk1, hits give low values 1 | locus YJL166W, strain qcr8, hits give low values 0.997 | locus YJL168C, strain set2, hits give low values 1.02 | locus YJL187C, strain SWE1 (second series), hits give low values 1 | locus YJL187C, strain SWE1, hits give low values 0.995 | locus YJR043C, strain POL32, hits give low values 1.03 | locus YJR066W, strain TOR1, hits give low values 0.939
